Screening data deposited in PubChem by National Center for Advancing Translational Sciences (NCATS).
Most compounds without a hit are left out; they make up all but 19% or so of the library.
Pf growth 48h – Primary qHTS for delayed death inhibitors of the malarial parasite plastid, 48 hour incubation | P. falciparum luciferase growth in erythrocytes, 48 h | Potency, µM (titrated, usually from 28.7 µM), for the others: top-dose activity change, negative = inhibition, actives largely listed as inhibitors | 5.9% of 310,000 active | AID 504832, 2011; further: potency means the concentration at half of the fitted maximal effect; on the % scale 0 is the no-effect control and ±100 the full control effect
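Luciferase-expressing P. falciparum in infected erythrocytes (2% hematocrit, 0.1% parasitemia final) in RPMI 1640/0.5% Albumax were exposed to compound for 48 hours at 37 C, 5% CO2; growth read as luminescence.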
Marburg entry inh – qHTS for inhibitors of binding or entry into cells for Marburg Virus. Potency, µM (doses to about 37.8 µM), without a hit: at the top dose activity change, negative = inhibition, usual class: inhibitors. 1.8% of 300,000 active. Marburg virus pseudotyped entry inhibition, cell reporter; calls by dose curve; tested in HEK293 cells; further: potency means the concentration at half of the fitted maximal effect; on the % scale 0 is the no-effect control and ±100 the full control effect
Shiga inhibitor – A qHTS for Small Molecule Inhibitors of Shiga Toxin. Vero cells, Shiga toxin protein synthesis inhibition reporter. 9.2% of 290,000 active. inhibition, % at 38.7 µM. AID 2315, 2010; in the data active means inhibition mostly above about 28%, no sharp cut-off; inactive means mostly below about 43%; further: 0% is about no effect
Cycloheximide cs – Cycloheximide Counterscreen for Small Molecule Inhibitors of Shiga Toxin. max response, %. AID 2314, 2010. cell reporter, cycloheximide protein synthesis inhibition counterscreen. 12% of 300,000 active; in the data active means max response mostly above about 13%, no sharp cut-off; inactive means mostly below about 14%; further: read at 38.3 µM for the half of the compounds with a filed dose; 0% is about no effect
LASV entry inh – qHTS for Inhibitors of binding or entry into cells for Lassa Virus; Potency, µM (highest dose often 37.9 µM), inactives show top-dose activity change, negative = inhibition, usual class: inhibitors; 1.2% of 300,000 active; AID 540256, 2011; Lassa virus pseudotype entry inhibition, cell reporter; calls by dose curve; tested in HEK293 cells; further: potency means the concentration at half of the fitted maximal effect; on the % scale 0 is the no-effect control and ±100 the full control effect; nearly all actives have a fitted effect of over 50% in size
Pf growth 96h – Primary qHTS for delayed death inhibitors of the malarial parasite plastid, 96 hour incubation. P. falciparum luciferase reporter growth, 96 h. Potency, µM (series often up to 28.7 µM), inactives show top-dose activity change, negative = inhibition, hits mostly inhibitors. 6.9% of 320,000 active. AID 504834, 2011; further: potency means the concentration at half of the fitted maximal effect; on the % scale 0 is the no-effect control and ±100 the full control effect
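Compounds incubated with erythrocytes infected by luciferase-expressing P. falciparum (2% hematocrit, 0.05% parasitemia final) for 96 hours, 37 C in 5% CO2. Growth inhibition scored as decreased luciferase luminescence.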
The depositor's hits bear a star; i = inactive; ? = inconclusive; nt = no result given; ! = not active in a repeat; [ ] = dose if it differs, or a comment. Unless noted, the call rests on the fitted dose curve; in most records, active means well fitted inhibition curve with a large enough effect; inconclusive means small, poorly fitted or top-dose-only effect, or another doubt; inactive means no such curve, though single readings can be large or run the other way.

SMILES	Pf growth 48h	Marburg entry inh	Shiga inhibitor	Cycloheximide cs	LASV entry inh	Pf growth 96h
COc1ccc(/C=C/C(=O)O)cc1COc1cccc(C)c1	-8%	0%	-8	-4	6%	-4%
CCN(CC(=O)NCc1ccc(Cl)cc1)C(=O)/C=C/c1ccc(C#N)cc1	-12%	-5%[46.1 µM]	-10	-3	5%	-9%
COc1ccc(OC)c(N(CC(=O)Nc2cccnc2)S(=O)(=O)c2ccc(OC)c(OC)c2)c1	?	2.8µM*!	-6	-2	-1%	-6%
Cc1cc2c(c(=O)o1)C1(C(=O)N(CC(=O)O)c3ccccc31)C(C#N)=C(N)O2 (stereo unspecified)	27%	?	-3	-1	0%	?
COCCN=c1scc(-c2ccccc2)n1/N=C/c1c[nH]c2ccccc12	?	nt	29	17*	nt	?
CCN(CC)c1ccc(/C=N/NS(=O)(=O)c2ccc(CNC(C)=O)cc2)cc1	29%	-4%	-17	-1	-8%	10%
COc1cc(CNc2ncnc3ccc(-c4c(C)noc4C)cc23)cc(OC)c1OC	nt	nt	3	-4	nt	nt
O=C(CN1C(=O)NC2(CCCCCC2)C1=O)c1cccs1	3%	-1%	nt	nt	13%	51%
O=C(COc1cccc(C(F)(F)F)c1)Nc1ccccc1N1CCCCC1	10µM*	8%	nt	nt	25%	?
COc1ccc(CCN(C)CC(O)COc2c(C)ccc(C)c2C)cc1OC (stereo unspecified)	15µM*	nt	7	2	nt	?
Cn1c(=O)c2c(SC3CCCC3)nc(C3CC3)nc2n(C)c1=O	nt	nt	-10	-3	nt	-18%
COc1ccccc1C(NC(C)=O)c1cc(Cl)c2cccnc2c1O (stereo unspecified)	14%[0.00184 µM]	3.2µM*	-7	-3	?	10%
O=C(CSc1ccc(-c2nc3ccccc3[nH]2)cn1)N1CCN(C(=O)c2ccco2)CC1	13µM*	?	11	2	-9%	1%
C/C(=N\NC(=O)CCc1ccccc1)c1ccc(Br)cc1	-6%	-14%[46.1 µM]	4	2	?	4%
COCCOc1cc(NC(=O)CS(=O)(=O)CC(=O)N(C)C)c(Cl)cc1Cl	0%	11%[46.1 µM]	-3	2	5%[46.1 µM]	3%
CC(=O)Nc1cc2c(c(Cl)c1Cl)-c1ccccc1C2=O	nt	20%	nt	nt	15%	nt
COc1ccc(Cc2nc(-c3ccc(Cl)cc3)no2)cc1	29%	-17%[46.1 µM]	49*	21*	?	0%
CCCCc1nc(SCC(=O)N2CCCCC2)c2c(=O)n(C)c(=O)n(C)c2n1	?	?	nt	nt	0%	?
CC(C)C1N(C(=O)N2CCOCC2)CCN1S(=O)(=O)c1ccccc1 (stereo unspecified)	12%	4%[46.1 µM]	-4	-1	nt	6%
CCOC(=O)c1ccccc1N/C=C1\CCCCC1=O	4%	1%	-17	-5	?	42%
CCOC(=O)c1nnn(CC(=O)N2N=C(c3cccc4ccccc34)CC2c2ccccc2)c1C(=O)OCC (stereo unspecified)	9.3µM*	?	-2	-3	?	?
CC(=O)N1c2ccccc2CCc2ccc([N+](=O)[O-])cc21	-18%	nt	-12	-1	nt	-16%
O=[N+]([O-])/C=C/c1cn(Cc2ccc(Cl)cc2)c2ccccc12	3.7µM*	?	-7	-2	?	?
O=C(CCn1cccc1)NCCc1ccc(Cl)cc1	6%	0%	32	-4	9%	10µM*
COC(=O)CCCNC(=O)c1ccc2oc(CCCc3ccccc3)nc2c1	-11%	-17%	21*	24*	-2%	?
SMILES	Pf growth 48h	Marburg entry inh	Shiga inhibitor	Cycloheximide cs	LASV entry inh	Pf growth 96h
CCOC(=O)N1CCN(Cc2nc3cc(NC(=O)C(C)C)ccc3n2CC)CC1	-19%	?	-4	-3	10%	14%
COC(=O)c1ccc(COC(=O)c2ccc(C)c(S(=O)(=O)N3CCCCC3)c2)cc1	?	12%[46.1 µM]	nt	nt	-20%	0%
O=C(COC(=O)CCc1ccccc1)Nc1cc([N+](=O)[O-])ccc1F	?	-1%[46.1 µM]	-10	-2	3%[46.1 µM]	3%
CCN(Cc1cnn(C)c1)Cc1nc(Cc2ccccc2Cl)no1	3%	-2%[46.1 µM]	31	15	22%[46.1 µM]	1%
Cc1c(Cl)cnc(NC(=O)COC(=O)c2cccc(S(=O)(=O)N3CCc4ccccc4C3)c2)c1Cl	9%	-13%	-8	-1	1%	5%
CC(C1CC1)N(Cc1ccccc1)C(=O)NC(=O)c1ccc(F)cc1 (stereo unspecified)	i	5%	-19	8	11µM*	25%
Cc1cc(C)cc(NC(=S)N2CCCC2)c1	-5%	nt	-4	-3	nt	-17%
O=C(NC(=S)Nc1ccccn1)c1cncc(Br)c1	33%	0%	25	41*	?	-7%
O=C(NNC(=O)c1ccc(Cl)c(S(=O)(=O)Nc2ccc(Cl)cc2)c1)c1ccc(=O)[nH]c1	0%	0%	nt	nt	4%	?
Cc1ccc(C(=O)CC(=O)c2ccccc2)cc1	45%	nt	66*	48*	nt	3.7µM*
CC(=O)c1cccc(-n2nnnc2SCC(=O)NNC(=O)C(C)C)c1	0%	nt	3	-1	nt	46%
COc1ccc(-n2nc(C(=O)NCC(=O)N3CCN(c4ccccc4)CC3)c3ccccc3c2=O)cc1OC	0%	-12%[46.1 µM]	43*	22*	?	16%
Cc1ccccc1OCC(=O)Nc1ccccc1N1CCCCC1	?	?	6	-3	-9%	10µM*
CCC(=O)N(CCC(c1ccccc1)c1ccco1)Cc1cccs1 (stereo unspecified)	?	?	-3	1	?	?
O=C(CN1CCN(Cc2ccccc2)CC1)Nc1nc2ccccc2s1	10%	nt	0	2	nt	17%
CC1CCCCN1S(=O)(=O)c1ccc(C(=O)Nc2nnc(-c3ccccn3)o2)cc1 (stereo unspecified)	8%	?	-5	-4	-15%[46.1 µM]	6%
Cc1cccc(C)c1NC(=O)CN(c1ccccn1)S(=O)(=O)c1ccccc1	?	7%[46.1 µM]	10	9	?	-1%
COCCCNC(=O)CCCn1c(=O)c2cccn2c2ccccc21	nt	nt	nt	nt	3%[46.1 µM]	nt
COc1ccccc1-c1cc(C(=O)NCc2ccccc2)no1	5%	-28%	19	10	-4%	75%
O=C1CCCN1CCCN=c1c([N+](=O)[O-])nn(-c2ccc(Cl)cc2)n1O	?	?	29	13	?	23%
O=C(COC(=O)/C=C/c1cccc(C(F)(F)F)c1)NCc1ccco1	10%	-18%[46.1 µM]	nt	nt	-16%	-6%
O=C(NC1CCCC1)c1cc(-c2ccc(F)cc2)on1	117%	?	96*	46*	?	124%
